Results published in the supplement of paper PMC8726507.

system: Plasmodium falciparum NF54-HGL (transmission to Anopheles stephensi); assay: percentage of barcode signal found in uninfected mosquitoes (transmission-blocking activity); higher = stronger blocking of transmission to mosquito, active = 80 or more; conditions: 10 µM; gametocyte preincubation time 24 h; readout time post-feed 8 days
Protocol: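 The mixture was fed to Anopheles stephensi in 96-well plates as blood meals tagged with DNA-barcoded Asaia bacteria. Eight days later, mosquitoes were classed infected or uninfected by luminescence (mean + 5 SD of unfed controls). Barcodes were quantified by Luminex MagPlex-TAG in the pooled uninfected and infected Asaia cultures, background-corrected, and the score is % of barcode signal in uninfected mosquitoes = 100*Iu/(Iu+Ii).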

SMILES	percentage of barcode signal found in uninfected mosquitoes
CC(=O)NC[C@@H]1CN(c2ccc(N3CCOCC3)c(F)c2)C(=O)O1	4.01% (inactive)
C[C@H]1c2cccc(O)c2C(=O)C2=C(O)[C@]3(O)C(=O)C(C(N)=O)=C(O)[C@@H](N(C)C)[C@@H]3[C@@H](O)[C@@H]21	41.2% (inactive)
O[C@@H](c1cc(C(F)(F)F)nc2c(C(F)(F)F)cccc12)[C@H]1CCCCN1	43.2% (inactive)
Cc1cc2nc(NC(=O)C(C)(C)C)nc(Cl)c2n1Cc1ccc(Cl)cc1	79.6% (inactive)
COC(=O)C1=C(C)NC(C)=C(C(=O)OC(C)C)C1c1cccc2nonc12 (configuration not stated)	57.4% (inactive)
N#Cc1ccc(-c2ccc(OCC(N)=O)cc2)cc1	-1.66% (inactive)
Oc1c(I)cc(I)c2cccnc12	-1.81% (inactive)
Cc1cc(C)cc(COc2ccc3c(C)c(CCC(=O)O)c(=O)oc3c2C)c1	1.73% (inactive)
c1ccc(-c2cc(N3CCCCC3)c3ccccc3n2)nc1	53.1% (inactive)
Cn1ncc2c(N3CCOCC3)nc(NCCc3c[nH]c4ccccc34)nc21	64.2% (inactive)
CC(C)(C)C1CCC(CC2=C(O)C(=O)c3ccccc3C2=O)CC1 (configuration not stated)	83.7% (active)
COc1ccc(N(CCc2cccc(C)n2)C(=O)C2CCCCC2)cc1	29.5% (inactive)
COc1ccccc1C(C)NCC(=O)Nc1cc(C(F)(F)F)ccc1Cl (configuration not stated)	11.8% (inactive)
NS(=O)(=O)c1cncc(-c2ccc3nccc(-c4cn[nH]c4)c3n2)c1	78.5% (inactive)
CCOc1ccccc1C(=O)Nc1cccc(-c2nc3ncccn3c2C)c1	78.8% (inactive)
CS(=O)(=O)c1cccc(-c2cnc3[nH]cc(-c4ccc(CCC(=O)O)cc4)c3c2)c1	29.9% (inactive)
CO[C@@H](C(=O)N1Cc2[nH]nc(NC(=O)c3ccc(N4CCN(C)CC4)cc3)c2C1)c1ccccc1	68.7% (inactive)

same assay, conditions: 20 µM; gametocyte preincubation time 24 h; readout time post-feed 8 days

SMILES	percentage of barcode signal found in uninfected mosquitoes
O=[N+]([O-])c1cn2c(n1)OC[C@@H](OCc1ccc(OC(F)(F)F)cc1)C2	17% (inactive)
CCC(C)NC(=O)c1ccc(NC(=O)C2(c3ccccc3)CCCC2)cc1 (configuration not stated)	47.5% (inactive)
CCn1ncc2c(NC3CCOCC3)c(CNC(=O)c3ccnn3C)c(C)nc21	91.2% (active)
CN1CCN(c2nccc3[nH]c(-c4cccc(F)c4)cc23)CC1	-0.815% (inactive)
CCOc1ccccc1NC(C)C(=O)Nc1cc(C(F)(F)F)ccc1N1CCOCC1 (configuration not stated)	40.9% (inactive)
O=C(Nc1nnc(S)s1)c1cc(Br)ccc1Cl	18.9% (inactive)
CC(=O)NCC1CN(c2ccc(-c3ccc(CO)cc3)c(F)c2)C(=O)O1 (configuration not stated)	30.3% (inactive)
OC[C@H]1O[C@@H](n2c3ccc(Cl)cc3c3c(-c4cc5ccccc5o4)ncnc32)C(O)[C@H]1O (some centres not stated)	8.88% (inactive)
COc1ccc(-c2nnc3ccc(-c4cccc(C(C)C)c4)cn23)cc1OC	47.3% (inactive)
CO[C@H]1/C=C/O[C@@]2(C)Oc3c(C)c(O)c4c(O)c(/c(=C/NN5CCN(C)CC5)c(O)c4c3C2=O)=N\C(=O)/C(C)=C\C=C/[C@H](C)[C@H](O)[C@@H](C)[C@@H](O)[C@@H](C)[C@H](OC(C)=O)[C@@H]1C	20.2% (inactive)
Cc1ccc(-c2cc(C(=O)Nc3cccnc3)c3cc(Br)ccc3n2)cc1	42.5% (inactive)
CC(=O)Nc1ccc(-c2noc(CC3CCCN(Cc4cccc(F)c4C)C3)n2)cc1 (configuration not stated)	0.0253% (inactive)
CCCCOC(=O)Nc1cc2nc(C3CCCCC3)[nH]c2cc1N1CCCC1	33.9% (inactive)
COc1cccc(-n2nnnc2S(C)(=O)=O)c1	70.1% (inactive)
CC[P](CC)(CC)=[Au][S][C@H]1O[C@@H](COC(C)=O)[C@H](OC(C)=O)[C@@H](OC(C)=O)[C@@H]1OC(C)=O	99% (active)
Cc1cc(OCC(=O)NCc2ccccc2)c2cc(Br)ccc2n1	0.13% (inactive)
NC(=O)c1cc(Br)ccc1OCCOc1ccccc1	0.0693% (inactive)
C[C@H](c1ccc2c(c1)CCCC2)N(C)c1ncc2c(N)nc(N)nc2n1	0.379% (inactive)
O=C(NCCc1ccccc1)c1cc(-c2cccnc2)cnc1NCC1CC1	2.28% (inactive)
CCOC(=O)c1noc(N)c1-c1ccccc1	25.4% (inactive)
